Results reported in PubChem BioAssay (EPA / NIEHS).
Activity calls are given as the source filed them. Rule for the calls: active = hit-call score of the fitted dose curve at least 0.9, where 1 is the maximum; inactive = score below 0.9.

Experiments:
[1] = CEETOX_H295R_CORTIC: CeeTox H295R High-throughput Steroidogenesis Assay for Corticosterone (CORTIC) (AID 2283437); conditions: actives raise or lower the signal;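 note: corticosterone secreted into medium quantified by mass spectrometry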;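 for AC50: human H295R adrenal cells prestimulated with forskolin before chemical exposure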
Outline: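 Corticosterone secreted into medium is measured by reverse-phase HPLC with tandem MS following liquid-liquid extraction. Cells are forskolin-stimulated (10 uM, 48 h) before 48 h test exposure; activity fitted in both directions against DMSO.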

[2] = CEETOX_H295R_CORTISOL: CeeTox H295R High-throughput Steroidogenesis Assay for Cortisol (AID 2283438); conditions: actives raise or lower the signal;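 note: cortisol secreted into medium quantified by LC-MS/MS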
Outline: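 Human adrenocortical H295R cells (passage ≤10) received test chemicals for 48 h after forskolin priming. Secreted cortisol was measured by LC-MS/MS.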

[3] = CEETOX_H295R_DOC: CeeTox H295R High-throughput Steroidogenesis Assay for DOC (AID 2283439); conditions: actives raise or lower the signal
Outline: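 Secreted DOC was quantified from H295R media by HPLC-MS/MS after 48 h chemical exposure following 48 h forskolin (10 uM) prestimulation. Values were fitted in both directions relative to DMSO, the negative control and baseline.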

[4] = CEETOX_H295R_ESTRADIOL: CeeTox H295R High-throughput Steroidogenesis Assay for Estradiol (AID 2283440); conditions: actives raise or lower the signal;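 note: estradiol secreted into medium quantified by LC-MS/MS after dansyl derivatisation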
Outline: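 H295R cells pre-stimulated 48 h with 10 uM forskolin, then exposed 48 h to chemical in 0.1% DMSO. Medium estradiol quantified by MTBE extraction, dansyl derivatisation and HPLC-MS/MS; bidirectional fit versus DMSO; MTT viability required >/=70%.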

[5] = CEETOX_H295R_ESTRONE: CeeTox H295R High-throughput Steroidogenesis Assay for Estrone (AID 2283441); conditions: actives raise or lower the signal;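 note: estrone secreted into medium measured by LC-MS/MS after dansyl derivatization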
Outline: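 H295R cells; 48 h forskolin (10 uM) prestimulation; 48 h compound exposure, 0.1% DMSO final. Medium estrone: MTBE extraction, dansyl derivatization, HPLC-MS/MS. Bidirectional fit vs DMSO.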

[6] = CEETOX_H295R_PROG: CeeTox H295R High-throughput Steroidogenesis Assay for Progesterone (PROG) (AID 2283442); conditions: actives raise or lower the signal;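 for AC50: human H295R adrenal cells primed with 10 µM forskolin before dosing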
Outline: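 H295R adrenal cells prestimulated 48 h with 10 uM forskolin, then exposed 48 h to test chemical in 0.1% DMSO. Progesterone in medium quantified by HPLC-MS/MS after MTBE extraction; viability checked by MTT in same wells.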

[7] = read-out: Tumor necrosis factor receptor superfamily member 6 (Homo sapiens) (UniProt P25445); test: LTEA_HepaRG_FAS: Life Technologies and Expression Analysis (LTEA) Assay for Fas cell surface death receptor (FAS) using HepaRG (AID 2283447); conditions: mRNA level, 48 h; actives raise or lower the signal
Outline: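 FAS transcript level was measured by TaqMan qRT-PCR against three housekeeping genes after 48 h chemical exposure. Cells were HepaRG, 0.5% DMSO vehicle, with a top concentration of 100 uM and half-log dilutions over eight points, in duplicate.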

[8] = read-out: Fatty acid synthase (Homo sapiens) (UniProt P49327); test: LTEA_HepaRG_FASN: Life Technologies and Expression Analysis (LTEA) Assay for Fatty Acid Synthase (FASN) using HepaRG (AID 2283448); conditions: mRNA level, 48 h; actives raise or lower the signal;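 for AC50: differentiated human HepaRG liver cells in serum-free induction medium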
Outline: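 Transcript-level assay: HepaRG liver cells are treated for 48 h across an eight-point range topping at 100 uM, and FASN mRNA, normalized to three housekeeping genes, is compared with DMSO controls in both directions.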

[9] = read-out: Cyclin D2 (CCND2), CCND2 (gene 894); test: LTEA_HepaRG_CCND2: Life Technologies and Expression Analysis (LTEA) Assay for Cyclin D2 (CCND2) using HepaRG (AID 2283449); conditions: mRNA level, 48 h; actives raise or lower the signal
Outline: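 Read-out is CCND2 mRNA level measured by qRT-PCR in human HepaRG liver cells and normalised to three housekeeping genes. Chemicals were applied for 48 h at up to 100 uM, with gain or loss fitted relative to 0.5% DMSO.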

[10] = read-out: Cyclin Dependent Kinase Inhibitor 1A (CDKN1A), CDKN1A (gene 1026); test: LTEA_HepaRG_CDKN1A: Life Technologies and Expression Analysis (LTEA) Assay for Cyclin Dependent Kinase Inhibitor 1A (CDKN1A) using HepaRG (AID 2283450); conditions: mRNA level, 48 h; actives raise or lower the signal
Outline: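 Differentiated HepaRG cells in serum-free induction medium, exposed 48 h in duplicate to eight half-log concentrations up to 100 uM in 0.5% DMSO. mRNA measured by TaqMan qRT-PCR, normalized to ACTB, GAPDH, POLR2A; bidirectional fit versus DMSO.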

Measured: AC50

Sequence of Fatty acid synthase (Homo sapiens) (P49327 whole entry, looked up): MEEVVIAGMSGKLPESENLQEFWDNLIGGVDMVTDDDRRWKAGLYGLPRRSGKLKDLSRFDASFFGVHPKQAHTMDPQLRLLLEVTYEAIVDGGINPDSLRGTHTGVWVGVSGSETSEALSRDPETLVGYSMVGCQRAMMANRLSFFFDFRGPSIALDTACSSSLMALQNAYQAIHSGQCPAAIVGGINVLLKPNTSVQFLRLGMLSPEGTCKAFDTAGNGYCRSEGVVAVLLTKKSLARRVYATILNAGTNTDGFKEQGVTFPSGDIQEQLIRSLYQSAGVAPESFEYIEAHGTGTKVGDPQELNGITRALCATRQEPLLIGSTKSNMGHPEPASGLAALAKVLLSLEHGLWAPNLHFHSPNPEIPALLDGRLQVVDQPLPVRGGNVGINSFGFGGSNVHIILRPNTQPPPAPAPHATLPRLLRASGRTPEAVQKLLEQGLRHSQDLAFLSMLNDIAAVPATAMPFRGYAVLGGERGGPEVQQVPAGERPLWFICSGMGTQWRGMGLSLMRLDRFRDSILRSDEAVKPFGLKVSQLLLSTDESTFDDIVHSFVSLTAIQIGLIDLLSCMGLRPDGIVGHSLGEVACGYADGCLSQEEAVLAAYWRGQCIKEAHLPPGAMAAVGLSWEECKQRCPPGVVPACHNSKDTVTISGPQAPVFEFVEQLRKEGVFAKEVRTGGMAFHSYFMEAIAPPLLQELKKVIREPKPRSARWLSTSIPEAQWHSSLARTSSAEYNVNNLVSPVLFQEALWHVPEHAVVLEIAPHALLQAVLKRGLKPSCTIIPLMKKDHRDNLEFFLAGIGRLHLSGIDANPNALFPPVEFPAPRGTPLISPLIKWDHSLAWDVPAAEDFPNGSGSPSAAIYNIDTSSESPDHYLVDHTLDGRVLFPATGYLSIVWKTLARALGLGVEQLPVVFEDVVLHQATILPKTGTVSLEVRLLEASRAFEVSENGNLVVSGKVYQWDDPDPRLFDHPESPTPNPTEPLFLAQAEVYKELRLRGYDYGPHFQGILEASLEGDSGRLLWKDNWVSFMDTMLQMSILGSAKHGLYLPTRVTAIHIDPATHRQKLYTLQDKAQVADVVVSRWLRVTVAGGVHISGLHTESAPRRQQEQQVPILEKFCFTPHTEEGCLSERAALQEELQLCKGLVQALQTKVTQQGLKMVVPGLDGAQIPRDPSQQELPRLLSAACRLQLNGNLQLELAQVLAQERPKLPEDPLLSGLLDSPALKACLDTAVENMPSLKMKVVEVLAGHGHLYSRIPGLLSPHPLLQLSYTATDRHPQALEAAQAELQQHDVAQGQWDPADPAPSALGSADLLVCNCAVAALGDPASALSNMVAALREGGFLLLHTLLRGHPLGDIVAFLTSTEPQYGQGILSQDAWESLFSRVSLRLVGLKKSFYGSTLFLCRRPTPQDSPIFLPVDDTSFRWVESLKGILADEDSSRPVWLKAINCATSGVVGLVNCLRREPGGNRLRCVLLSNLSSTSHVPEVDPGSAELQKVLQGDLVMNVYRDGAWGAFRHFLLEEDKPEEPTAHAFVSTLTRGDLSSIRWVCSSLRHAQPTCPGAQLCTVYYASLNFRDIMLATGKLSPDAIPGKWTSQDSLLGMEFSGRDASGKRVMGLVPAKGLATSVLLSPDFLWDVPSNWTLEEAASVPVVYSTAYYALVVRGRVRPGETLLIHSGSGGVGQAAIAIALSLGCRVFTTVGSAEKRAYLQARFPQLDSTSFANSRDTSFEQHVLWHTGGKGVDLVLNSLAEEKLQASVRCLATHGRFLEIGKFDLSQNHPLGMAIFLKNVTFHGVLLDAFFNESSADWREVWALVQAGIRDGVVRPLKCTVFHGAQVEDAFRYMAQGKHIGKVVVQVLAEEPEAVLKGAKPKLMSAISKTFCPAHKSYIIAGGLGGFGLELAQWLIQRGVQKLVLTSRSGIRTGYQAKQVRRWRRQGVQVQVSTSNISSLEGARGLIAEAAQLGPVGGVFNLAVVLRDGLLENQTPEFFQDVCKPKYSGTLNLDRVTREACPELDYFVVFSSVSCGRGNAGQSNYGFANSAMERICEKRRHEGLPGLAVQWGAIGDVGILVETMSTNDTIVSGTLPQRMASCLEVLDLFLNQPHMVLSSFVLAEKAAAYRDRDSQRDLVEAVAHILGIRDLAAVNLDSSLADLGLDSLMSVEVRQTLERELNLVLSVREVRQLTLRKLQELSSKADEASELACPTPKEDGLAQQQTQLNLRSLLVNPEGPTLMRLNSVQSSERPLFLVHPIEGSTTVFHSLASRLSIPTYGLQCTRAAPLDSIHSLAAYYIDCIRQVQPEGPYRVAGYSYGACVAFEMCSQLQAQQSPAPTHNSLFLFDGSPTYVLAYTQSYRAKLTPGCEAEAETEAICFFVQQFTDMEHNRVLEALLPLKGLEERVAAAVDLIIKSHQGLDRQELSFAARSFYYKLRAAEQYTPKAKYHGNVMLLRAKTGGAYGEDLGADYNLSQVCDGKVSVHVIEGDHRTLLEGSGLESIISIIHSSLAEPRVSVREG

Cc1ccc(N)cc1O
active: [4] 40.9 µM | [6] 50 µM | [8] 26.3 µM
inactive: all other assays above

CNS(=O)(=O)c1cc(C(=O)N2CCC(CCN3C4CCC3CC(n3c(C)nc5ccccc53)C4)(c3cccc(F)c3)CC2)c(Cl)cc1F (configuration not stated)
inactive: [6] | [7] | [8] | [9]
active: [10] 31 µM

CC(C)c1cccc(C(C)C)c1N1C(=O)c2ccc(O)cc2C1=O
inactive: [1] | [7] | [9] | [10]
active: [2] 27.1 µM | [3] 16.7 µM | [6] 86.5 µM | [8] 82.1 µM

C=CCCCCCCCCC(=O)O
inactive: all assays above

CC(C)(O)c1coc(S(=O)(=O)NC(=O)Nc2c3c(cc4c2CCC4)CCC3)c1
active: [3] 25.2 µM | [6] 19.4 µM
not listed: [4] | [5]
inactive: all other assays above

CC1=CC(=O)CC(C)(C)C1
not listed: [4] | [5]
inactive: all other assays above

COc1ccc(/C=C/S(=O)(=O)NC(=O)c2ccc(C)cc2Cl)cc1
not listed: [4] | [5]
inactive: all other assays above

C[C@](N)(Cc1ccc(O)c(O)c1)C(=O)O
inactive: [6] | [7] | [8] | [9] | [10]

COC(=O)c1c(Cl)c(Cl)c(C(=O)OC)c(Cl)c1Cl
active: [1] 16.1 µM | [3] 50 µM | [4] 27.4 µM
not listed: [9]
inactive: all other assays above

CC[C@H](C)C(=O)O[C@H]1C[C@@H](C)C=C2C=C[C@H](C)[C@H](CC[C@@H]3C[C@@H](O)CC(=O)O3)[C@H]21
active: [1] 0.094 µM | [3] 0.641 µM | [8] 12.1 µM
inactive: all other assays above

CCC(C)(C)C(=O)O[C@H]1C[C@@H](C)C=C2C=C[C@H](C)[C@H](CC[C@@H]3C[C@@H](O)CC(=O)O3)[C@H]21
active: [3] 0.581 µM | [6] 0.24 µM | [8] 10.9 µM
inactive: all other assays above

Cc1ccc(O)cc1
not listed: [4] | [5]
inactive: all other assays above

Cn1c(=O)cc(Oc2ccc(F)cc2F)c2cnc(NCC(C)(C)O)nc21
inactive: all assays above

Fc1ccccc1[C@@H](F)COC1CCC(Nc2ncnc3[nH]ncc23)CC1 (some centres not stated)
active: [1] 1.41 µM | [2] 5 µM | [8] 50 µM | [10] 31.8 µM
inactive: [3] | [6] | [7] | [9]
